In PubChem BioAssay (EPA / NIEHS):
Results filed as inconclusive are left out. Activity calls are given as the source filed them. The calls were made as follows: active = hit-call score of the fitted dose curve at least 0.9, where 1 is the maximum; inconclusive = response in the unintended direction; inactive = score below 0.9.

Columns and labels:
[1] = TOX21_p53_BLA_p2_viability: Viability Assessment in the Tox21 HCT-116 p53 Agonism Beta-lactamase Assay, Phase 2 (AID 2283591);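 also: compound exposure lasted 16 h at 37 °C; actives lower the ATP signal meaning cytotoxicity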
Procedure, shortened: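 Cytotoxicity readout: CellTiter-Glo ATP luminescence, 30 min at room temperature, after the beta-lactamase read. Cells were HCT116 exposed 16 h at 37C to compounds pin-transferred at 217-fold dilution from DMSO stocks.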

[2] = biological target: Cellular tumor antigen p53 (Homo sapiens) (UniProt P04637); assay: TOX21_p53_BLA_p2_ratio: Tox21 HCT-116 p53 Agonism Beta-lactamase Assay, Ratio, Phase 2 (AID 2283592)
Sequence of Cellular tumor antigen p53 (Homo sapiens) (P04637 whole entry, looked up): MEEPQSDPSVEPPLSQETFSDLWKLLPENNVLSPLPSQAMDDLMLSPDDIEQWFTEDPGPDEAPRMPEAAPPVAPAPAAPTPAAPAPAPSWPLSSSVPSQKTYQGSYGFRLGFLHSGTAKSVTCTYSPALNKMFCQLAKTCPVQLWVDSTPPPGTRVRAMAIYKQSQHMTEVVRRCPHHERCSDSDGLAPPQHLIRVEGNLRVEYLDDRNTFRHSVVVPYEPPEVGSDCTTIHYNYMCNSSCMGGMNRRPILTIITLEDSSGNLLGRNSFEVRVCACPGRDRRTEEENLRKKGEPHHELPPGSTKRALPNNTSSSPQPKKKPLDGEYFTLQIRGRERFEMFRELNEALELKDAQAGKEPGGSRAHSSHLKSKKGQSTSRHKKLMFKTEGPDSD
Procedure, shortened: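 Ratio endpoint: beta-lactamase cleavage of CCF4-AM, blue (460 nm) over green (530 nm). HCT116 reporter line; 16 h treatment, 37C; substrate 2 h RT.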

[3] = TOX21_p53_BLA_p3_viability: Viability Assessment in the Tox21 HCT-116 p53 Agonism Beta-lactamase Assay, Phase 3 (AID 2283593);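 also: cells exposed to compound for 16 h before reading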
Procedure, shortened: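 Cellular ATP was quantified by CellTiter-Glo luminescence, read after 30 min at room temperature. Beforehand, HCT116 cells (4000/well) received compound 5 h post-seeding, 217-fold diluted from DMSO, then incubated 16 h at 37C.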

[4] = biological target: Cellular tumor antigen p53 (Homo sapiens) (UniProt P04637); assay: TOX21_p53_BLA_p3_ratio: Tox21 HCT-116 p53 Agonism Beta-lactamase Assay, Ratio, Phase 3 (AID 2283596)
Procedure, shortened: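 Cells were seeded at 4000/well, rested 5 h at 37C, then dosed with DMSO compound solutions (217-fold dilution) for 16 h. CCF4-AM substrate was loaded for 2 h at room temperature, and the 460/530 nm emission ratio was fitted for gain of signal versus DMSO.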

[5] = biological target: Cellular tumor antigen p53 (Homo sapiens) (UniProt P04637); assay: TOX21_p53_BLA_p5_ratio: Tox21 HCT-116 p53 Agonism Beta-lactamase Assay, Ratio, Phase 5 (AID 2283599)
Procedure, shortened: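 Beta-lactamase reporter ratio (blue 460 nm over green 530 nm, 405 nm excitation) after 2 h CCF4-AM loading, in HCT-116 cells exposed 16 h at 37 C to compounds pinned at 217-fold dilution. Increases relative to DMSO baseline scored.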

[6] = TOX21_p53_BLA_p5_viability: Viability Assessment in the Tox21 HCT-116 p53 Agonism Beta-lactamase Assay, Phase 5 (AID 2283600)
Procedure, shortened: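 Luciferase-coupled ATP quantitation of cells treated for 16 h (37C, 5% CO2) with test chemicals delivered in DMSO via a 217-fold dilution; 4000 cells/well; reagent incubated 30 min at room temperature before luminescence reading.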

[7] = biological target: Cellular tumor antigen p53 (Homo sapiens) (UniProt P04637); assay: TOX21_p53_BLA_p4_ratio: Tox21 HCT-116 p53 Agonism Beta-lactamase Assay, Ratio, Phase 4 (AID 2283601)
Procedure, shortened: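 Signal is the blue/green (460nm/530nm) ratio of cleaved versus uncleaved CCF4-AM substrate, read after 2 h substrate loading. Cells were HCT116 carrying the p53-responsive beta-lactamase reporter, dosed 16 h at 37C, 5% CO2; CellTiter-Glo measured in parallel.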

[8] = TOX21_p53_BLA_p4_viability: Viability Assessment in the Tox21 HCT-116 p53 Agonism Beta-lactamase Assay, Phase 4 (AID 2283597);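 also: hits lower the luminescence signal meaning cytotoxicity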
Procedure, shortened: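 Cytotoxicity was inferred from loss of CellTiter-Glo luminescence. HCT116 cells had been dosed with compounds after 5 h plating, incubated 16 h at 37C and 5% CO2, and exposed to the CCF4-AM substrate for 2 h.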

Compound | AC50 [1] | outcome [2] | AC50 [3] | outcome [4] | outcome [5] | AC50 [6] | outcome [7] | outcome [1] | outcome [3] | outcome [8] | outcome [6] | AC50 [2] | AC50 [4]
CC(=O)O[C@H]1C[C@H](O[C@H]2[C@@H](O)C[C@H](O[C@H]3[C@@H](O)C[C@H](O[C@H]4CC[C@@]5(C)[C@H](CC[C@@H]6[C@@H]5C[C@@H](O)[C@]5(C)[C@@H](C7=CC(=O)OC7)CC[C@]65O)C4)O[C@@H]3C)O[C@@H]2C)O[C@H](C)[C@H]1O[C@@H]1O[C@H](CO)[C@@H](O)[C@H](O)[C@H]1O | 109 nM (active) | inactive | 85.7 nM (active) | inactive | inactive | 75.8 nM (active) | inactive |  |  |  |  |  | 
CN1[C@@H]2CC[C@H]1CC(OC(=O)c1cc(Cl)cc(Cl)c1)C2 (stereo partly drawn) |  | inactive |  |  | inactive |  | inactive | inactive | inactive | inactive | inactive |  | 
C[C@@H](CO)NC(=O)[C@@H]1C=C2c3cccc4[nH]cc(c34)C[C@H]2N(C)C1 |  | inactive |  | inactive | inactive |  | inactive | inactive | inactive |  | inactive |  | 
S=C=S |  | inactive |  | inactive | inactive |  | inactive | inactive | inactive |  | inactive |  | 
O=C(NC(=O)c1ccccc1Cl)Nc1ccc(OC(F)(F)F)cc1 |  | inactive |  | inactive | inactive |  | inactive | inactive | inactive |  | inactive |  | 
O=[N+]([O-])/C=C/c1ccccc1 |  |  |  | inactive | inactive |  | inactive | inactive | inactive |  |  | 12000 nM (active) | 
CN[C@@]1(c2ccccc2Cl)CCCCC1=O |  | inactive |  | inactive | inactive |  | inactive | inactive | inactive |  | inactive |  | 
COc1ccc2c3c1O[C@H]1[C@@H](O)C=C[C@H]4[C@@H](C2)NCC[C@@]341 |  | inactive |  | inactive | inactive |  | inactive | inactive | inactive |  | inactive |  | 
C(CCOCC1CO1)COCC1CO1 (stereo not drawn) |  | inactive |  |  | inactive |  | inactive | inactive | inactive |  |  |  | 65200 nM (active)
c1ccccc1 |  | inactive |  | inactive |  |  | inactive | inactive | inactive |  |  |  | 
COc1cccc(C(=O)CCN[C@@H](C)[C@H](O)c2ccccc2)c1 |  | inactive |  |  | inactive |  | inactive | inactive | inactive | inactive | inactive |  | 
